TbPYK inhibitor – qHTS of Trypanosoma Brucei Inhibitors. Potency, µM (top dose mostly 76.8 µM), usual class: inhibitors. pyruvate kinase (Trypanosoma brucei), Q57TT1. 0.12% of 410,000 active. TbPYK enzyme, Kinase-Glo Plus ATP luminescence, 45 min; further: nearly all actives have a fitted effect of over 50% in size
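Enzyme and substrate buffer are dispensed first and compound is pin-transferred. ADP at 130 uM final then starts the reaction, which runs 45 min at room temperature. Detection reagent is added for 10 min before luminescence is imaged.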
Sm TGR block – qHTS Assay for the Inhibitors of Schistosoma Mansoni Peroxiredoxins; purified TGR, DTNB reduction, TNB absorbance 405 nm; Potency, µM (doses to about 114 µM), usual class: inhibitors; 3% of 360,000 active; AID 485364, 2010; further: nearly all actives have a fitted effect of over 60% in size
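TGR 20 nM + NADPH 100 uM (dispensed conc.), cpd preinc 15 min RT; start with NADPH (500 uM addition) then DTNB (15 mM addition). Kinetic TNB absorbance, 405 nm filter. Four-parameter Hill fit across titration.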
RE007 growth inh – qHTS Assay for Inhibitors of the HIV-1 protein Vpr; S. pombe RE007 Vpr strain, BacTiter-Glo ATP luminescence, 24 h; Potency, µM (series often up to 92.2 µM), actives largely listed as inhibitors; 0.21% of 360,000 active; active means well fitted falling curve with a large enough effect; inconclusive means small, poorly fitted or top-dose-only effect; inactive means no such curve, though single readings can be large or run the other way; further: nearly all actives have a fitted effect of over 50% in size
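Fission yeast RE007 carrying one integrated HIV-1 vpr copy, seeded at OD 0.01 in PMG+AL medium with 23 nL pinned compound. Grown 24 h at 30 degrees; viability read by BacTiter-Glo luminescence after 5 min.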
FBPA Giardia inh – qHTS Assay for Inhibitors of Fructose-1,6-bisphosphate Aldolase from Giardia Lamblia; 0.71% of 290,000 active; Potency, µM (series often up to 59.6 µM), actives largely listed as inhibitors; purified Giardia FBPA; A8B2U2; further: nearly all actives have a fitted effect of over 55% in size
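Giardia FBPA (40 nM reagent) was preincubated 10 min at RT with compound (up to 57.5 uM final), then substrate plus GAPDH/TPI/NAD/arsenate coupling system with diaphorase/resazurin was added; resorufin fluorescence (525/598 nm) was read after 20 min.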
LmPK inhibitor – qHTS Assay for Inhibitors of Leishmania Mexicana Pyruvate Kinase (LmPK) | Q27686 | purified LmPK, Kinase-Glo ATP luminescence, 1 h | Potency, µM (titrated, usually from 57.5 µM), most hits filed as inhibitors | 0.37% of 290,000 active | AID 1721, 2009
Target sequence (Q27686 whole entry, looked up): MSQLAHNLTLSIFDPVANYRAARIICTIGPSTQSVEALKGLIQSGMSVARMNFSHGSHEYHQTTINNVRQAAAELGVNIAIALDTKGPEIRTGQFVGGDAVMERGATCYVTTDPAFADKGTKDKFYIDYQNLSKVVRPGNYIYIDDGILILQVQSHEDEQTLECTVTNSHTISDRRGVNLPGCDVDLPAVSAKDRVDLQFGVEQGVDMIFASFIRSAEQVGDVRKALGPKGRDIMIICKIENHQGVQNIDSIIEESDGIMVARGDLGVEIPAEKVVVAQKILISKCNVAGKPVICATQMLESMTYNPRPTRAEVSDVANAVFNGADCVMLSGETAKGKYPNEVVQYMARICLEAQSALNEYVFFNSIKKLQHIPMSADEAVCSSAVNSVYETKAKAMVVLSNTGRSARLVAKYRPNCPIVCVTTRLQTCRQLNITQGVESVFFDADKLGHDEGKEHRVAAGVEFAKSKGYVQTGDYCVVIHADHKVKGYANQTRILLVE
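Kinase-Glo luminescence read after 1 h RT reaction of 0.1 nM LmPK with 0.5 mM PEP and 0.1 mM ADP. Activity scaled between uninhibited and enzyme-free controls.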
A number is an active result; [ ] = remark or other dose. Hits are enriched below; roughly 3.3% of the tested compounds scored in any of these assays. Unless noted, the call rests on the fitted dose curve; in most records, active means well fitted curve in the direction sought with a large enough effect; inconclusive means small, poorly fitted or top-dose-only effect, or another doubt; inactive means no such curve, though single readings can be large; an effect the other way counts as inactive or inconclusive.

Cc1cc(C)nc(NS(=O)(=O)c2ccc(NS(=O)(=O)c3ccccc3)cc2)n1 was read as TbPYK inhibitor inactive, Sm TGR block inactive, RE007 growth inh inactive, FBPA Giardia inh inactive and LmPK inhibitor inactive.
Screening COc1ccc(CNc2ncc(-c3ccc(F)cc3)n2C)cc1OC returned TbPYK inhibitor inactive, Sm TGR block inactive, RE007 growth inh inactive, FBPA Giardia inh inconclusive and LmPK inhibitor inactive.
O=C(O)/C=C\C(=O)Nc1ccccc1N1CCN(c2ccccc2)CC1 was read as TbPYK inhibitor inactive, Sm TGR block 11µM, RE007 growth inh inactive, FBPA Giardia inh inactive and LmPK inhibitor inactive.
O=Cc1coc2c(ccc3ccccc32)c1=O was read as Sm TGR block 28.2µM, FBPA Giardia inh inactive and LmPK inhibitor inactive.
`CC(CNc1ccccc1O)C(=O)O` (stereo unspecified) gave TbPYK inhibitor inactive, Sm TGR block 50µM, RE007 growth inh inactive, FBPA Giardia inh inconclusive and LmPK inhibitor inactive.
For C#CCNC(=O)C1=C[C@@H](C2CCCCC2)C[C@@H](OCc2ccc(CO)cc2)O1 the results were TbPYK inhibitor inactive, Sm TGR block 22µM, RE007 growth inh inactive, FBPA Giardia inh inactive and LmPK inhibitor inactive.
For S=c1[nH]nc(-c2ccc3ccccc3n2)n1-c1ccc(Cl)cc1 the results were TbPYK inhibitor inactive, Sm TGR block inactive, RE007 growth inh inactive, FBPA Giardia inh inactive and LmPK inhibitor inactive.
Screening O=C(COc1ccccc1)NN1C(=O)CSC1=S returned TbPYK inhibitor inactive, Sm TGR block inactive, RE007 growth inh inactive, FBPA Giardia inh inactive and LmPK inhibitor inactive.
Screening NC(=O)COc1ccccc1C1=NO[C@@](CC(=O)O)(C(=O)Nc2ccc3c(c2)OCCO3)C1 returned TbPYK inhibitor inactive, Sm TGR block 18µM, RE007 growth inh inactive, FBPA Giardia inh inactive and LmPK inhibitor inactive.
COc1ccc(-c2n[nH]c(=S)n2-c2ccccc2C)cc1 was read as TbPYK inhibitor inconclusive, Sm TGR block inactive, RE007 growth inh inactive, FBPA Giardia inh inactive and LmPK inhibitor 28µM.
Screening N/C(Cc1cccc2ccccc12)=N\OC(=O)c1ccc(Br)o1 returned Sm TGR block 45µM, FBPA Giardia inh inactive and LmPK inhibitor inactive.
Screening Cc1ccc(S(=O)(=O)c2nc(-c3ccco3)oc2SCC(=O)NCC2CCCO2)cc1 (stereo unspecified) returned TbPYK inhibitor inactive, Sm TGR block 35µM, RE007 growth inh inactive, FBPA Giardia inh inactive and LmPK inhibitor inactive.
`CCc1c(C(C)S(=O)(=O)c2ccccc2)[nH]c(=O)n1CC` (stereo unspecified) gave TbPYK inhibitor inactive, Sm TGR block 1µM, RE007 growth inh inactive, FBPA Giardia inh inactive and LmPK inhibitor inactive.
`Cc1c(NC(=O)c2ccco2)cccc1-c1nc2cccnc2s1` gave TbPYK inhibitor inactive, Sm TGR block 20µM, RE007 growth inh inactive, FBPA Giardia inh inactive and LmPK inhibitor inactive.
Screening Cc1cc(C)cc(NC(=O)CCCc2nnc3n(CC(C)C)c(=O)c4sccc4n23)c1 returned TbPYK inhibitor inactive and Sm TGR block inactive.
For C/C(CCc1ccc2c(c1)OCO2)=N\NC(=O)c1ccccc1 the results were TbPYK inhibitor inactive, Sm TGR block inactive, RE007 growth inh inactive, FBPA Giardia inh inactive and LmPK inhibitor inactive.
Screening CCN(CC)S(=O)(=O)c1ccc(Cl)c(NC(=O)COc2ccc(OC)cc2[N+](=O)[O-])c1 returned TbPYK inhibitor inactive, Sm TGR block inactive, RE007 growth inh inactive, FBPA Giardia inh inactive and LmPK inhibitor inactive.
Screening COc1ccc(S(=O)(=O)N2CCC(C(=O)N3CCc4ccccc4C3)CC2)cc1C returned TbPYK inhibitor inactive, Sm TGR block inactive, RE007 growth inh inactive, FBPA Giardia inh inactive and LmPK inhibitor inactive.
`Cc1noc(/C=C/c2ccco2)c1S(=O)(=O)N1CCC(C(=O)N(C)Cc2ccccc2)CC1` gave TbPYK inhibitor inactive, Sm TGR block 13µM, RE007 growth inh inactive, FBPA Giardia inh inactive and LmPK inhibitor inactive.
C=CCn1c(-c2cccn(Cc3cccc(Cl)c3)c2=O)n[nH]c1=S was read as TbPYK inhibitor 8.9µM, Sm TGR block inactive, RE007 growth inh inactive, FBPA Giardia inh inactive and LmPK inhibitor inactive.
CC(=O)c1ccc(S(=O)(=O)N(C)C(C)CCc2ccco2)cc1 (stereo unspecified) was read as TbPYK inhibitor inactive, Sm TGR block 40µM, RE007 growth inh inactive, FBPA Giardia inh inactive and LmPK inhibitor inactive.
For O=C(O)CCn1cc(C=C2C(=O)NC(=O)NC2=O)c(-c2ccc(Br)cc2)n1 the results were TbPYK inhibitor 18µM, Sm TGR block inactive, RE007 growth inh inactive, FBPA Giardia inh inactive and LmPK inhibitor inactive.
Screening O=C(NC(=S)Nc1cccc2ncccc12)c1ccco1 returned TbPYK inhibitor inactive, Sm TGR block 14µM, RE007 growth inh inactive, FBPA Giardia inh inconclusive and LmPK inhibitor inactive.
CCN(C(=O)c1noc2c1COc1ccc(C)cc1-2)c1cccc(C)c1 was read as TbPYK inhibitor inactive and Sm TGR block inactive.
`CC1=CCC[C@H]2[C@H](C1)C(=O)C[C@@H](C)[C@]2(C)CC/C(=C/CO)CO` gave TbPYK inhibitor inactive and RE007 growth inh inactive.
Screening Cn1c(C(=O)N2CCCC(C(=O)NCCc3ccccc3)C2)cc2sccc21 (stereo unspecified) returned TbPYK inhibitor inconclusive, Sm TGR block inactive, RE007 growth inh inactive, FBPA Giardia inh inactive and LmPK inhibitor inactive.
For CC(=O)n1cc([C@@H]2C=C(C(=O)NCc3ccccc3)O[C@H](OCc3ccc(CO)cc3)C2)c2ccccc21 the results were TbPYK inhibitor inactive, Sm TGR block 50.1µM, RE007 growth inh inactive, FBPA Giardia inh inconclusive and LmPK inhibitor inactive.
Screening CCOC(=O)C1CCN(C(=O)c2ccc3c(Cl)c4c(nc3c2)CCCC4)CC1 returned TbPYK inhibitor inactive, Sm TGR block inactive, RE007 growth inh inactive, FBPA Giardia inh inactive and LmPK inhibitor inactive.
`CN(C)CCN(Cc1ccco1)S(=O)(=O)c1cc2c(cc1Cl)NC(=O)CO2` gave TbPYK inhibitor inactive[15.4 µM] and Sm TGR block inactive.
Screening CCN1C(=O)/C(=C/C=C2\C=CN(CC)c3ccccc32)SC1=S returned TbPYK inhibitor inconclusive, Sm TGR block inconclusive, RE007 growth inh inactive, FBPA Giardia inh inconclusive and LmPK inhibitor 18µM.
For CN(C)c1ccc(CNc2ncnc3sccc23)cc1 the results were TbPYK inhibitor inactive, Sm TGR block inactive, RE007 growth inh inactive, FBPA Giardia inh inactive and LmPK inhibitor inactive.
For O=C(Nc1nc2n(n1)C(c1ccccc1)C=C(c1ccccc1)N2)c1ccccc1 (stereo unspecified) the results were TbPYK inhibitor inactive and Sm TGR block 6.31µM.
Screening COc1cc(NC(=S)NCCCN2CCOCC2)c(OC)cc1Cl returned TbPYK inhibitor inactive, Sm TGR block inactive, RE007 growth inh inactive, FBPA Giardia inh inactive and LmPK inhibitor inactive.

Compound activity (PubChem BioAssay)
